Measurements reported in PubChem BioAssay (NCI).
Compounds without any hit were thinned out: in the full panel of roughly 83,000, 20% have a hit.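 In brief: 96-well plates, 48 h treatment, single concentration, percent growth endpoint.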 Unmarked numbers belong to inactive results. The source made the active and inactive calls.

Test system: HOP-62 NSCLC
Assay: NCI-60 one-dose screen, 48 h (100 = growth as untreated, 0 = no growth, -100 = all killed)
Details: 10 µM unless noted
Protocol: Growth inhibition of the HOP-62 human Non-Small Cell Lung tumor cell line is measured as a screen for anti-cancer activity. Cells are grown in 96 well plates and exposed to the test compound for 48 hours. Compounds are tested at a single concentration, which is 10^-5 M for most compounds. The reported endpoint is percent growth (GI% or GIPRCNT), where numbers from 0 - 100% represent growth inhibition, and numbers from -100% - 0 represent cell death. For example, a value of 40 represents 60% growth inhibition. A value of 0 means no net growth occurred over the course of the experiment. A value of -40 indicates 40% of cells at the beginning of the experiment died by the end of the experiment. A value of -100 means all cells are dead at the end of the experiment.
NCI-60 Human Tumor Cell Lines Screen was performed using the standard one-dose NCI protocol, which is described in more detail at https://dtp.cancer.gov/discovery_development/nci-60/default.htm.
Compounds with GIPRCNT values below 10 were considered active. Activity score was based on GIPRCNT using the following formula: […]
Score is 0 for GIPRCNT values of 100 or above, 50 for GIPRCNT values of 0, and 100 for GIPRCNT values of -100.

SMILES | growth
O=c1nc(Nc2cccc(Cl)c2)oc2cc(Cl)oc(=O)c12 | 81.5%
COc1cccc(C(=O)O)c1OC | 89.4%
CC1CC2C3CCC4=CC(=O)CCC4(C)C3CCC2(C)C1(O)C(=O)CO (stereo not given) | 106%
ClCC(Cl)[C@@H]1CC2C=CC1C2 (stereo not given in full) | 109%
CN(C(=S)S(=O)(=O)C12CC3CC(CC(C3)C1)C2)c1ccccc1 | 116%
COc1cc(C(=O)N2CCN(c3ccccc3)CC2)c2ccccc2n1 | 41.1%
S=c1nc2[nH]c3ccccc3c2n[nH]1 | -1.58% (active)
Cc1ccc[n+](CCC(N)=O)c1 | 87.2%
CCOC(=O)c1c(C)[nH]c(C)c1C=O | 86.9%
O=C(Nc1ccccc1)c1ccco1 | 101%
Nc1c(Br)cc(O)c2c1C(=O)c1ccccc1C2=O | 117%
Nc1cc(N)ncn1 | 112%
CC1CCC(C)(C)c2ccccc21 (stereo not given) | 99.9%
CCCCCC(=O)OCCC1CCCCC1 | 98.6%
COc1ccc(-c2csc(NC(=O)Nc3nc(-c4ccc(OC)cc4)cs3)n2)cc1 | 106%
BrCc1cccc(C[P+](c2ccccc2)(c2ccccc2)c2ccccc2)c1 | 33.8%
CCCCCCCCCc1ccc(OC(C)=O)cc1 | 113%
N#CC1(O)CCCCC1 | 95.2%
Cc1nc(C)c(C(=O)O)cc1C(=O)O | 106%
Cc1ccccc1CC(N)C(=O)O (stereo not given) | 103%

SMILES | growth
O=Cc1c(O)c2ccccc2[nH]c1=O | 102%
Clc1ncnc2nc[nH]c12 | 83.7%
c1ccc(Oc2c3ccccc3nc3ccccc23)cc1 | 16.1%
CS(=O)CC(=N\O)/C(CS(C)=O)=N\O (stereo not given) | 102%
COC1OC(CO)C(OC)C(O)C1O (stereo not given) | 102%
CCOC(OCC)C(=O)c1ccccc1 | 98.5%
CCCCCCCCCCCCSC1=C(Cl)C(=O)C(OC)=C(OC)C1=O | 75.2%
Cc1ccc2nc(-c3ccc(N=Cc4ccccc4O)cc3)sc2c1 | 77.9%
CC(=O)C1C(=O)C(=O)N(c2ccc(Cl)c(Cl)c2)C1=O (stereo not given) | 89.3%
NC(CO)(CO)c1ccccc1 | 100%
CCN(CC)c1ccc2nc3ccc(N=Nc4ccc(N(C)C)cc4)cc3[n+](-c3ccccc3)c2c1 | -87.9% (active)
CC(C)=CCC[C@@H](C)[C@H]1CC[C@@]2(C)C3=C(CC[C@]12C)[C@@]1(C)CC[C@H](O)C(C)(C)[C@@H]1CC3 | 107%
CC1(C)CCC(C)(C)NC(=S)N1 | 94.9%
CC(C)C(=O)OCCOc1ccc(C(C)(C)C)cc1 | 102%
CCCC(=O)CC(=O)c1ccccc1 | 92.8%
Cc1nc(O)cc(=O)[nH]1 | 112%
Cn1c(=O)c2[nH]c(CCCCC(=O)O)nc2n(C)c1=O | 108%
COc1ccc2c(c1)Nc1ccccc1S2 | 105%
CC(=O)c1cccc(O)c1 | 93%
C=CCOc1ccc(Cl)cc1Cl | 113%
